Activity calls are given as the source filed them.
Assays:
Albumin (Bos taurus) = Albumin (Bos taurus) (UniProt P02769); assay: compounds binding labelled BSA control protein – biochemical, small-molecule microarray, Alexa647 label, 635/667 nm fluorescence, artefact control for SMM control protein annotation, profiling panel (AID 1118); settings: BSA-A647 binding, fluorescence 635 nm, higher = more signal;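 also: score merges 667 nm emission intensity and signal-to-noise per printed compound spot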
[1] = probe aXIP binding to arrayed compounds – biochemical, NeuroSMM set, 635/667 nm fluorescence, primary screen (AID 1119); settings: small-molecule microarray, higher = more signal, called active from +8 up or from −8 down;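 also: probe is the protein aXip251-270 applied at 1 µg/mL to compound-printed slides; binding of probe to printed compounds measured as 667 nm fluorescence plus signal to noise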
[2] = probe aNOTCH3 binding on compound microarray – biochemical, small-molecule microarray, 635/667 nm fluorescence, primary screen (AID 1120); settings: higher = more signal;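 also: probe is a biotin-tagged antibody raised against NOTCH3 rather than NOTCH3 protein; score merges spot fluorescence near 667 nm with spot signal to noise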
[3] = probe aNOTCH2 binding on compound microarray – biochemical, small-molecule microarray, 635/667 nm fluorescence, primary screen (AID 1121); settings: higher = more signal;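 also: score merges feature fluorescence read at 667 nm with its signal to noise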
[4] = molecular target: Carbonic anhydrase 2 (Homo sapiens) (UniProt P00918); assay: compounds binding carbonic anhydrase 2 – biochemical, small-molecule microarray, Alexa647-labelled CAII, profiling panel (AID 1122); settings: CAII-A647 binding fluorescence, higher = more signal
[5] = COS7 lysate on small-molecule microarray, probe aHis, 635 nm (AID 1123); settings: COS7 cell lysate, fluorescence, higher = more signal;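 also: z-score combines 667nm fluorescence intensity with signal-to-noise per printed compound spot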
[6] = probe aLAP1 signal on lysate-treated microarray – cell lysate, small-molecule microarray, COS7 lysate, primary screen (AID 1124); settings: probe aLAP1, fluorescence, higher = more signal;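 also: lysate comes from COS7 cells expressing LAP1 and is applied at 0.3 µg/mL; score merges spot fluorescence near 667 nm with signal-to-noise over triplicate slides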
Sam68 (KHDRBS1) = assay: compounds binding KHDRBS1 protein – biochemical, small-molecule microarray, 635 nm fluorescence, primary screen (AID 1125); settings: higher = more signal;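 also: score merges 667 nm channel intensity with signal to noise over triplicate slides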
[7] = test system: Chordin-like protein 2 (CHRDL2); assay: compounds binding chordin-like 2 – biochemical, small-molecule microarray, 635 nm fluorescence, primary screen (AID 1126); settings: fluorescence 635 nm, higher = more signal;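 also: printed compound slides probed with Chrdl2 protein at 4 µg/mL for 1 h at 4 C; score merges 667 nm emission intensity with signal to noise over three replicate slides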
[8] = molecular target: Concanavalin-A (Canavalia ensiformis) (UniProt P02866); assay: compounds binding concanavalin A lectin – biochemical, small-molecule microarray, Alexa647 label, 635 nm, artefact control for SMM control protein annotation, primary screen (AID 1127); settings: ConA-A647 binding fluorescence, higher = more signal;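 also: z combines 667 nm emission intensity with signal-to-noise across three replicate slides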
Sequence of Concanavalin-A (Canavalia ensiformis) (P02866 whole entry, looked up): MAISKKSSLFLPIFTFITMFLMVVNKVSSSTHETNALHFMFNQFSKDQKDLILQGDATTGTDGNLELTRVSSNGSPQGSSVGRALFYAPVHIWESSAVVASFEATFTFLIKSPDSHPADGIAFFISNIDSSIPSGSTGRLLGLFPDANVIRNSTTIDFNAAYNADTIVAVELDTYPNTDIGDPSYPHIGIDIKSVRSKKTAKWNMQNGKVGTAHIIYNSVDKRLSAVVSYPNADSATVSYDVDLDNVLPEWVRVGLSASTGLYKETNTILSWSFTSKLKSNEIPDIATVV

Sequence of Albumin (Bos taurus) (P02769 whole entry, looked up): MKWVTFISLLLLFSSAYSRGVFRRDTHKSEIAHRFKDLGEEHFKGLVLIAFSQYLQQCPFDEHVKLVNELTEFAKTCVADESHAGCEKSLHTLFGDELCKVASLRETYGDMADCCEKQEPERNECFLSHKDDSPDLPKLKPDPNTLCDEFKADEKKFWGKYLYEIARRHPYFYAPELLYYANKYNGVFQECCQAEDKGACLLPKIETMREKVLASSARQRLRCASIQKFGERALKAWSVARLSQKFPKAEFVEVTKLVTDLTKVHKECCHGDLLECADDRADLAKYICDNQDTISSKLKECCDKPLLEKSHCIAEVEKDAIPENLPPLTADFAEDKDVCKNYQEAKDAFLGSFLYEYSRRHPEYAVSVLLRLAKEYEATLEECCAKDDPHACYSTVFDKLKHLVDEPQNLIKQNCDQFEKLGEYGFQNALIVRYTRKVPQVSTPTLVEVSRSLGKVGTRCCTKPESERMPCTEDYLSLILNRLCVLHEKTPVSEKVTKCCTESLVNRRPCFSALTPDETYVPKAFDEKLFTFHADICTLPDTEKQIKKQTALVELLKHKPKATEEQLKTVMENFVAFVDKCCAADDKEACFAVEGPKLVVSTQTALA

Row | Compound | composite z-score (Albumin (Bos taurus)) | composite Z-score [1] | composite z-score [2] | composite z-score [3] | composite z-score [4] | composite z-score [5] | composite z-score [6] | composite z-score (Sam68 (KHDRBS1)) | composite z-score [7] | composite z-score [8]
1 | CC(C)CNC(=O)[C@@H]1c2ccccc2C(=O)N(C(C)C)[C@H]1c1ccc(CO)cc1 | 0.121 | 0.337 (inactive) | -0.153 | -0.0454 | 0.757 | 0.435 | 1.25 | -0.463 | 0.0021 | -1.56
2 | CCCCC(O)C1C=CC2C(=O)N(C)C(=O)C2N1Nc1ccccc1 (stereo not given) | 0.555 | 0.267 (inactive) | 0.138 | -0.0708 | 0.72 | 2.06 | 0.182 | 1.29 | -0.107 | 0.31
3 | CC(C)C[C@H]1NC(=O)[C@H](Cc2ccccc2)NC(=O)[C@@]23C(=O)N[C@@H](Cc4ccccc4)C2[C@H](C)[C@@]2(C)O[C@H]2C3/C=C/C/C=C\CNC1=O (stereo not given in full) | -0.235 | 0.63 (inactive) | -0.0077 | -0.153 | 0.535 | 1.14 | 0.495 | 1.3 | 0.937 | 0.738
4 | CC(C)C[C@H]1NC(=O)[C@@]23C(=O)N[C@@H](Cc4ccccc4)C2[C@H](C)[C@@]2(C)O[C@H]2C3/C=C/C/C=C\CNC(=O)[C@@H]2CCCN2C1=O (stereo not given in full) | 0.773 | 0.119 (inactive) | 0.0694 | -0.176 | 0.725 | 1.23 | 0.145 | 0.975 | 0.293 | 0.276
5 | C[N+](C)(C)CCCC[C@@H]1NC(=O)[C@H]2C[C@@H](C(=O)NCCCCCNC(=O)CS)[C@@H](c3ccc(O)cc3)N2C1=O | 0.896 | 0.325 (inactive) | -0.154 | -0.158 | 0.678 | 1.45 | 0.361 | 0.616 | 0.268 | 0.997
6 | CC(C)C[C@@H]1NC(=O)[C@H]2C[C@@H](C(=O)NCCCCCCNC(=O)CS)[C@@H](c3ccc(O)cc3)N2C1=O | 0.291 | 0.741 (inactive) | -0.0581 | 0.0018 | 0.665 | 1.73 | 0.0905 | 1.3 | 0.986 | 1.11
7 | COc1cc2c(cc1O)C(c1ccc(CN3CCCC3)cc1)N(Cc1cccc(OC(F)(F)F)c1)CC2 (stereo not given) | 0.771 | 0.339 (inactive) | -0.0795 | -0.207 | 0.546 | 1.72 | 0.637 | 0.658 | 0.73 | -0.328
8 | C=CCC(OC(C)=O)[C@@H]1[C@@H](N(Cc2ccc(-c3ccccc3)cc2)C(=O)c2cccc3ccccc23)c2cc(OCCCO)ccc2N1C(=O)c1ccc2ccccc2c1 (stereo not given in full) | 0.002 | -0.124 (inactive) | -0.0377 | -0.0368 | 0.0991 | 0.116 | 0.0105 | 0.263 | -0.52 | -0.31
9 | CC(C)[C@@H](C(=O)O)n1cc(-c2ccccc2)nn1 | 0.739 | 0.0388 (inactive) | -0.0225 | -0.0454 | 0.39 | 0.575 | 0.547 | 1.06 | -0.145 | 1.12
10 | CC(=O)NCCCC[C@@H]1NC(=O)[C@@H]2C[C@H](C(=O)NCCCCCC[N+](C)(C)C)[C@H](c3ccc(O)cc3)N2C1=O | -0.78 | 0.0461 (inactive) | -0.0611 | -0.0173 | 0.188 | 1.17 | -0.414 | 0.992 | 0.965 | 0.301
11 | COc1ccc(CCNC(=O)[C@@H]2c3ccccc3C(=O)N(CC34CC5CC(CC(C5)C3)C4)[C@H]2c2ccc(CO)cc2)cc1 | 0.764 | -0.422 (inactive) | 0.0206 | -0.132 | 0.539 | 1.7 | -0.0344 | 1.22 | 0.23 | 1.11
12 | O=C1C2C=CC(C(O)C(c3ccccc3)c3ccccc3)N(Nc3ccccc3)C2C(=O)N1c1ccccc1 (stereo not given) | 0.876 | 0.312 (inactive) | 0.278 | -0.0633 | 0.619 | 2.17 | 0.0595 | 1.3 | -0.236 | 0.942
13 | CCCC[C@@H]1C[C@H]1[C@@H](NC(=O)Cc1ccccc1)c1ccc(Cl)cc1 | 1.1 | 0.491 (inactive) | 0.532 | -0.129 | 0.69 | 2.76 | 0.323 | 1.31 | -1.01 | 1.16
14 | COc1ccc(NN2C(C(O)c3ccc(OC)cc3)C=CC3C(=O)N(C4CCCCC4)C(=O)C32)cc1 (stereo not given) | 0.828 | 0.297 (inactive) | 0.124 | -0.0037 | 0.405 | 1.1 | 0.0023 | 1.28 | -0.138 | 0.872
15 | CC(C)c1ccc(NN2C(C(O)C(C)C)C=CC3C(=O)N(c4ccccc4)C(=O)C32)cc1 (stereo not given) | 1.07 | 0.349 (inactive) | 0.761 | 0.353 | 0.615 | 2.89 | 1.43 | 1.31 | -0.256 | 1.2
16 | N#Cc1ccc(C(O)C2C=CC3C(=O)NC(=O)C3N2Nc2ccccn2)cc1 (stereo not given) | 0.95 | -0.483 (inactive) | 0.0297 | -0.0907 | 0.854 | 0.767 | 0.711 | -0.106 | 0.31 | 0.468
17 | COC(=O)c1ccc([C@H](NC(=O)c2ccccc2)[C@]2(C)C[C@H]2C2CCCCC2)cc1 | 0.543 | 0.293 (inactive) | 0.237 | -0.0282 | 0.158 | 1.89 | 0.416 | 0.715 | -0.941 | 0.551
18 | COCCOC(=O)N1C(=O)[C@@]2(c3cc(C#Cc4ccc(OC)cc4)ccc31)[C@H](C(=O)Nc1nc3ccccc3s1)[C@H]1C(=O)O[C@H](c3ccccc3)[C@H](c3ccccc3)N1[C@@H]2c1ccccc1OCCO | 0.545 | -0.331 (inactive) | 0.124 | 0.159 | 0.547 | 0.874 | 0.304 | 0.997 | 0.649 | 1.11
19 | CCCC=C(CCC)[C@@H](NC(=O)c1ccccc1)c1ccc(C(=O)OC)cc1 | -0.122 | -0.222 (inactive) | 1.21 | -0.166 | 0.526 | 1.77 | 0.0914 | 0.823 | 0.308 | 0.711
20 | O=C1c2ccccc2[C@](Cc2ccccc2I)(C(=O)O)[C@H](c2ccc(CO)cc2)N1Cc1ccccc1 | 0.48 | 0.929 (inactive) | -0.123 | -0.112 | 0.729 | 1.25 | 1.05 | 1.25 | -0.813 | 1.02
21 | C=C(COC)C(=O)CC[C@@H](OC(C)=O)c1ccc(OCCO)cc1 | -0.561 | 0.392 (inactive) | 0.0426 | -0.125 | 0.648 | 0.206 | -0.217 | 0.744 | -0.127 | 0.891
22 | CCOC(=O)C[C@H]1[C@H](OC(=O)c2ccc(-c3ccccc3)cc2)[C@@H](NC(=O)c2ccc3ccccc3c2)c2cc(OCCCO)ccc2N1C(=O)c1ccccc1 | 0.571 | 1.03 (inactive) | 0.0351 | -0.132 | 0.119 | 0.916 | 0.14 | 1.16 | -0.126 | 0.353

Source: PubChem BioAssay
